Here are results for 40 compounds from PubChem BioAssay AID890 (National Center for Advancing Translational Sciences (NCATS), 2007).

“And” between values parts separate entries of the source, which are not always exact repeats. Equal values may be shown once. The source made the active and inactive calls. Entries that show only a call come without a potency. Calls follow the shape of the dose curve; as a rule, active = well fitted activation curve with a large enough effect; inactive = flat fitted curve, though single readings scatter.

This experiment is described as follows: Confirmation Concentration-Response Assay for Epigenetic Modulators. The settings on record: murine C127i cells, silenced GFP reporter derepression, imaging; series mostly up to 46 µM. From the text:
NIH Molecular Libraries Screening Centers Network [MLSCN] NIH Chemical Genomics Center [NCGC] MLSCN Grant: 1 X01 MH079860-01 Assay Provider: Elisabeth D. Martinez, University of Texas SW Medical Center NCGC Assay Overview: The Locus Derepression assay detects the derepression of a GFP reporter that is stably integrated in a region of the genome of murine c127i mammary cells that is presumably silenced. GFP transcription in this construct is controlled by a CMV promoter, which normally is strong and constitutively active. However, this line was selected for lack of constitutive expression of the GFP protein. GFP production can be induced by incubating the cells with histone deacetylase or DNA methyltransferase inhibitors. Compounds that cause derepression of the locus to express GFP are identified by enumerating GFP positive cells using a laser-scanning microplate cytometer.
NCGC Assay Protocol Summary: Two hundred and fifty cells in 5 uL per well were dispensed into black, clear-bottom 1536-well plates. Twenty-three nL compound was transferred to the assay plate and cells were incubated 30 hours at 37 C. Medium was removed, cells were washed two times with PBS, and GFP-positive cells were enumerated as fluorescent objects between the sizes of 20 to 120 um width and depth using a laser-scanning microplate imager (Acumen Explorer Ex3, TTP Labtech) Keywords: NIH Roadmap, MLSCN, MLI, MLSMR, qHTS, NCGC, qHTS, HDAC, DNMT, HAT, DNA methyltransferases, histone acetyl transferases, histone deacetylases
Turning to `O=Nc1ccc(O)c2ncccc12`, the Potency is 2.78 µM (active). Then `COc1ccc(C(=O)NC(c2ccco2)c2cc(Cl)c3cccnc3c2O)cc1` (stereo not given), with “inactive”. For `O=C(Cc1ccccc1)NC(c1ccco1)c1ccc2cccnc2c1O` (stereo not given), the Potency is 16.2 µM (active).

`CC(/C=C/C(=O)NO)=C\[C@@H](C)C(=O)c1ccc(N(C)C)cc1`: the Potency is 1.12 µM (active). As to `CC(C)C(=O)NC(c1ccco1)c1cc([N+](=O)[O-])c2cccnc2c1O` (stereo not given), the Potency result is “inactive”. Regarding `S=C1SCN(C2CCCC2)CN1Cc1ccco1`, the Potency entry is “inactive”. Consider `O=C1OCCC1Sc1cccc2cccnc12` (stereo not given), for which the Potency is 7.44 µM (active). In the case of `CN(C)C(=O)CSc1cccc2cccnc12`, the Potency is 6.96 µM (active). With `CC(C)C(=O)NC(c1cccs1)c1cc(Cl)c2cccnc2c1O` (stereo not given) the entry was “inactive”; with `Cc1cc(NC(c2ccccn2)c2ccc3cccnc3c2O)no1` (stereo not given), 8 µM (active). `Cc1cc(C)n(-c2nc(NC(C)C)nc(NC(C)C)n2)n1`: the Potency entry was “inactive”. On to `CN1C(=S)SC(c2ccccc2)N(C)C1c1ccccc1` (stereo not given), for which the Potency result was “inactive”.

`COc1ccc(C)cc1NC(c1ccccn1)c1ccc2cccnc2c1O` (stereo not given): the Potency result is “inactive”. In the case of `Cc1cc(C)n(-c2nc(N(C)C)nc(N(C)C)n2)n1`, the Potency entry is “inactive”. Then `c1ccc(Nc2nc(Nc3ccccc3)nc(-n3cccn3)n2)cc1`, with “inactive”; and `Oc1ccc(COCc2ccccc2)c2cccnc12`, with “inactive”. With `COCc1cc(CN2CCN(C)CC2)c(O)c2ncccc12`, the Potency was 37.6 µM (active). With `CC(C)C(=O)NC(c1ccco1)c1ccc2cccnc2c1O` (stereo not given) the figure was 7.57 µM (active) and 4.6 µM (active).

For `CCOCc1ccc(O)c2ncccc12`, the Potency was 4.97 µM (active). Take `Cc1ccc(N=Nc2ccc(O)c3ncccc23)cc1C`: the Potency result is “inactive”. As to `COc1ccc(C(NC(=O)C(C)C)c2ccc3cccnc3c2O)cc1` (stereo not given), the Potency is 7.83 µM (active). Turning to `CC(C)C(=O)NC(/C=C/c1ccccc1)c1cc([N+](=O)[O-])c2cccnc2c1O` (stereo not given), the Potency result was “inactive”.

Consider `O=C(CSc1cccc2cccnc12)N1CCCC1`, for which the Potency was 8.94 µM (active). Take `O=C(CSc1cccc2cccnc12)Nc1ccccc1`: the Potency result was “inactive”.

With `Cc1cc(C)n(-c2nc(NC(C)(C)C)nc(NC(C)(C)C)n2)n1`, the Potency result is “inactive”. Turning to `CCN1CSC(=S)N(CC)C1`, the Potency was 7 µM (active).

As for `CCNc1nc(NCC)nc(-n2cc(C(=O)c3cc(Cl)ccc3O)cn2)n1`, the Potency entry is “inactive”. Take `CC(C)C(=O)NC(c1ccc(C(C)C)cc1)c1cc(Cl)c2cccnc2c1O` (stereo not given): the Potency entry was “inactive”.

As for `CCCCC1CC1C(=O)Nc1ccc(OC)c(OC)c1` (stereo not given), the Potency was 14.3 µM (active). `CC(C)C(=O)NC(c1ccc(N(C)C)cc1)c1ccc2cccnc2c1O` (stereo not given): the Potency is 8.14 µM (active). In the case of `COc1ccc(NC(c2ccccn2)c2ccc3cccnc3c2O)cc1` (stereo not given), the Potency entry is “inactive”. With `Oc1c(C(Nc2ccccn2)c2ccccn2)ccc2cccnc12` (stereo not given) the figure was 36.2 µM (active). Regarding `O=C(CSc1cccc2cccnc12)NCc1ccccc1`, the Potency result is “inactive”. With `Oc1c(C(Nc2ccccc2C(F)(F)F)c2ccccn2)ccc2cccnc12` (stereo not given) the entry was “inactive”; with `O=C(Oc1cccc2cccnc12)c1ccc(Br)o1`, 14.6 µM (active); with `COC(=O)c1cccc(NC(c2ccccn2)c2ccc3cccnc3c2O)c1` (stereo not given), “inactive”. For `O=C(CC(c1ccco1)S(=O)(=O)c1ccccc1)c1ccc(F)cc1` (stereo not given), the Potency entry is “inactive”.

With `Oc1c(C(Nc2ccccn2)c2ccco2)cc(Cl)c2cccnc12` (stereo not given), the Potency entry is “inactive”. As for `CCNc1nc(NCC)nc(-n2nc(C)cc2C)n1`, the Potency entry was “inactive”.

For the compound `Cc1cc(C)n(-c2nc(NC(C)C)nc(NC(C)(C)C)n2)n1`, the Potency result is “inactive”.
